Experiment [1] concerns the target human Caspase 2 (CASP2), CASP2 (gene 835) (UniProt P42575). Put plainly: NVS_ENZ_hCASP2: NovaScreen (NVS) Enzymatic Assay for human Caspase 2 (CASP2) (AID 2283135). An outline of the steps:
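E. coli-expressed enzyme in a cell-free protease assay, fluorescence read 1 h after dosing. Compounds at 25 uM in duplicate, with concentration-response up to 50 uM for hits; loss of signal against DMSO baseline.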

Experiment [2] addresses human Fibroblast Growth Factor Receptor 1 (FGFR1), FGFR1 (gene 2260) (UniProt P11362). Nature of the experiment: NVS_ENZ_hFGFR1: NovaScreen (NVS) Enzymatic Assay for human Fibroblast Growth Factor Receptor 1 (FGFR1) (AID 2283159).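 On AC50: hits lower the signal so potencies describe inhibitors of the kinase.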 In a few lines:
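Cell-free recombinant kinase with fluorescent substrate, product separated by electrophoretic mobility shift; read 1 hour after dosing, loss of signal relative to DMSO. Initial screen in duplicate at 25 uM, actives followed in concentration series.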

The target in experiment [3] is human Protein Tyrosine Phosphatase Receptor Type C (PTPRC), PTPRC (gene 5788) (UniProt P08575). Nature of the experiment: NVS_ENZ_hPTPRC: NovaScreen (NVS) Enzymatic Assay for human Protein Tyrosine Phosphatase Receptor Type C (PTPRC) (AID 2283212). An outline of the steps: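 Yeast-extracted human PTPRC used in a cell-free colorimetric enzyme activity read-out, 1 h after dosing. Primary screen in duplicate at 25 uM; actives rerun in concentration-response up to 50 uM, DMSO as baseline.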

Experiment [4] deals with rat Corticotropin Releasing Factor Receptor (CRF), Crhr1 (gene 58959) (UniProt P35353). Put plainly: NVS_GPCR_rCRF: NovaScreen (NVS) G Protein-Coupled Receptor Assay for rat Corticotropin Releasing Factor Receptor (CRF) (AID 2283300). An outline of the steps: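 Rat cortical membranes used as receptor source in a radioligand competitive displacement binding assay; scintillation read 2 h after dosing. Primary screen run in duplicate at 25 uM; loss of signal versus DMSO baseline indicates binding.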

Experiment [5] addresses Voltage-dependent N-type calcium channel subunit alpha-1B (Rattus norvegicus) (UniProt Q02294). Put plainly: NVS_IC_rCaChN: NovaScreen (NVS) Ion Channel Assay for rat Calcium Channel, Type N (CaChN) (AID 2283317).
Experiment [6] has as its target human Phosphatase and Tensin Homolog (PTEN), PTEN (gene 5728) (UniProt P60484). Nature of the experiment: NVS_ENZ_hPTEN: NovaScreen (NVS) Enzymatic Assay for human Phosphatase and Tensin Homolog (PTEN) (AID 2283203). An outline of the steps:
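Cell-free recombinant human PTEN with fluorescent substrate; product separated by electrophoretic mobility shift and read by fluorescence 1 h after dosing. Primary screen in duplicate at 25 uM, actives followed in concentration series versus DMSO.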

Experiment [7] addresses human Aurora Kinase A - serine/threonine-protein Kinase 6 (AurA), AURKA (gene 6790) (UniProt O14965). Nature of the experiment: NVS_ENZ_hAurA: NovaScreen (NVS) Enzymatic Assay for human Aurora Kinase A - serine/threonine-protein Kinase 6 (AurA) (AID 2283142). An outline of the steps:
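Cell-free enzymatic assay with human Aurora A, 1 hour after dosing. Fluorescent substrate turnover detected after electrophoretic mobility shift separation of substrate and product. Screened at 25 uM, actives retested in concentration-response up to 50 uM.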

Experiment [8] concerns the target human Epidermal Growth Factor Receptor (EGFR), EGFR (gene 1956) (UniProt P00533). Put plainly: NVS_ENZ_hEGFR: NovaScreen (NVS) Enzymatic Assay for human Epidermal Growth Factor Receptor (EGFR) (AID 2283151). In a few lines: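 Cell-free kinase assay, fluorescence plus electrophoretic mobility shift separating substrate and product, read 1 hour after dosing; loss of signal vs DMSO. Duplicate screen at 25 uM, then concentration-response to 50 uM.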

Experiment [9] concerns the target human Protein Tyrosine Phosphatase Non-receptor Type 2 (PTPN2), PTPN2 (gene 5771) (UniProt P17706). Put plainly: NVS_ENZ_hPTPN2: NovaScreen (NVS) Enzymatic Assay for human Protein Tyrosine Phosphatase Non-receptor Type 2 (PTPN2) (AID 2283207). In a few lines: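 Cell-free recombinant enzyme with fluorescent substrate, product separated by electrophoretic mobility shift; read 1 h after dosing. Primary screen single concentration (25 uM) in duplicate; actives followed in concentration series; loss of signal versus DMSO.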

Experiment [10] addresses human Tyrosine Protein Kinase Receptor Tie-2 (Tie2), TEK (gene 7010) (UniProt Q02763). Put plainly: NVS_ENZ_hTie2: NovaScreen (NVS) Enzymatic Assay for human Tyrosine Protein Kinase Receptor Tie-2 (Tie2) (AID 2283225). An outline of the steps: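 Recombinant human Tie2 kinase activity was read cell-free by fluorescence with electrophoretic mobility shift, 1 hour after dosing. The screen used 25 uM in duplicate, then concentration-response up to 50 uM. Signal loss was scored against DMSO.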

For experiment [11], the target named is rat Gamma-Aminobutyric Acid Type A Receptor BDZ, alpha 6 site (GABARa6), Gabra6 (gene 29708) (UniProt P30191). Nature of the experiment: NVS_LGIC_rGABARa6: NovaScreen (NVS) Ligand-Gated Ion Channel Assay for rat Gamma-Aminobutyric Acid Type A Receptor BDZ, alpha 6 site (GABARa6) (AID 2283339). In a few lines: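 Rat cerebellar membranes; radioligand binding, filtration and scintillation counting, read 1 h after dosing. Single-concentration duplicate screen at 25 uM, then concentration-response up to 50 uM for actives; loss of signal fitted versus DMSO baseline.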

Experiment [12] deals with human NIMA (Never In Mitosis Gene A)-Related Kinase 2 (NEK2), NEK2 (gene 4751) (UniProt P51955). Nature of the experiment: NVS_ENZ_hNEK2: NovaScreen (NVS) Enzymatic Assay for human NIMA (Never In Mitosis Gene A)-Related Kinase 2 (NEK2) (AID 2283188). In a few lines:
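Cell-free NEK2 enzyme activity after 1 h exposure, read by fluorescence with electrophoretic mobility shift separating substrate and product. Primary screen in duplicate at 25 uM; actives then run as concentration series. Loss of signal versus DMSO scored.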

Experiment [13] deals with human p21 Activated Kinase 4 (PAK4), PAK4 (gene 10298) (UniProt O96013). Nature of the experiment: NVS_ENZ_hPAK4: NovaScreen (NVS) Enzymatic Assay for human p21 Activated Kinase 4 (PAK4) (AID 2283189). In a few lines:
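Cell-free recombinant human PAK4 activity assay; fluorescent substrate and product separated by electrophoretic mobility shift, read 1 h after dosing. Initially tested in duplicate at 25 uM, relative to DMSO baseline.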

Experiment [14] deals with human Raf-1 Proto-Oncogene, serine/threonine Kinase (RAF1), RAF1 (gene 5894) (UniProt P04049). Nature of the experiment: NVS_ENZ_hRAF1: NovaScreen (NVS) Enzymatic Assay for human Raf-1 Proto-Oncogene, serine/threonine Kinase (RAF1) (AID 2283216). In a few lines: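 Cell-free recombinant kinase with specific fluorescent substrate, product separated by electrophoretic mobility shift; read 1 h after dosing. Primary screen at 25 uM in duplicate; hits then run in concentration-response up to 50 uM, fitted as loss of signal versus DMSO.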

Experiment [15] has as its target rat Acetylcholinesterase (AChE), Ache (gene 83817) (UniProt P37136). Nature of the experiment: NVS_ENZ_rAChE: NovaScreen (NVS) Enzymatic Assay for rat Acetylcholinesterase (AChE) (AID 2283233). In a few lines: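 Rat brain membrane acetylcholinesterase activity measured colorimetrically 0.33 h after compound addition, loss of signal relative to DMSO. Primary screen in duplicate at 25 uM; actives re-run as concentration-response with 50 uM top concentration.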

For experiment [16], the target named is Bile acid receptor (Homo sapiens) (UniProt Q96RI1). Nature of the experiment: NVS_NR_hFXR_Agonist: NovaScreen (NVS) Nuclear Receptor Binding Assay for human Farnesoid X Receptor Agonism (FXR) (AID 2283347). In a few lines: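 Cell-free TR-FRET binding assay with extracted human FXR protein, agonist format, read 1 h after dosing. Primary screen at 25 uM single concentration in duplicate, actives retested in concentration series; gain of signal versus DMSO.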

For a further experiment, the target named is Caspase-1 (Homo sapiens) (UniProt P29466). Nature of the experiment: NVS_ENZ_hCASP1: NovaScreen (NVS) Enzymatic Assay for human Caspase 1 (CASP1) (AID 2283132). An outline of the steps:
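Cell-free enzymatic assay with E. coli-expressed recombinant protein; fluorescence intensity read 1 hour after dosing. Single-concentration duplicate screen at 25 uM, then concentration-response up to 50 uM; activity fitted relative to DMSO, loss of signal meaning inhibition.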

Experiment [17] addresses rat Monoamine Oxidase, MAO-B, Peripheral (MAOBP), Maob (gene 25750) (UniProt P19643). Nature of the experiment: NVS_ENZ_rMAOBP: NovaScreen (NVS) Enzymatic Assay for rat Monoamine Oxidase, MAO-B, Peripheral (MAOBP) (AID 2283242).
The target of experiment [18] is Norway rat Vesicular Monoamine Transporter (VMAT2), neurotransmitter transporter, Slc18a2 (gene 25549) (UniProt Q01827). Put plainly: NVS_TR_rVMAT2: NovaScreen (NVS) Transporter Assay for Norway rat Vesicular Monoamine Transporter (VMAT2), neurotransmitter transporter (AID 2283376).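 Further: actives lower the bound radioligand signal below the DMSO level.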 In a few lines:
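Tissue: rat forebrain extract. Format: competitive radioligand binding, cell-free. Timepoint: 1 h. Readout: filter radiodetection/scintillation. Screen: 25 uM in duplicate, then concentration series for actives. Baseline: DMSO.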

Inconclusive results are not listed. Calls of active or inactive are those of the source. How the source made its calls: active means hit-call score of the fitted dose curve at least 0.9, where 1 is the maximum; inconclusive means response in the unintended direction; inactive means score below 0.9.

Sequence of human Phosphatase and Tensin Homolog (PTEN), PTEN (gene 5728) (P60484 whole entry, looked up): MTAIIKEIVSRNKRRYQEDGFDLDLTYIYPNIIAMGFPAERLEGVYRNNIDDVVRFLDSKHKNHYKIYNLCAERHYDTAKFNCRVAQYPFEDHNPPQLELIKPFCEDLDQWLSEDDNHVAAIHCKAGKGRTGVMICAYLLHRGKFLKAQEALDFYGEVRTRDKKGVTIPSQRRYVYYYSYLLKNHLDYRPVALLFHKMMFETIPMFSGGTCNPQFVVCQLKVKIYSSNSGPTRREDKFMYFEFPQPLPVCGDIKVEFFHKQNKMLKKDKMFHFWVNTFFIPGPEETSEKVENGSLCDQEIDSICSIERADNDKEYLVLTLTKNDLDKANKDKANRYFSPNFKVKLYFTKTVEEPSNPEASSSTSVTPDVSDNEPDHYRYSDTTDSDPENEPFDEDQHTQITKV
Sequence of human Aurora Kinase A - serine/threonine-protein Kinase 6 (AurA), AURKA (gene 6790) (O14965 whole entry, looked up): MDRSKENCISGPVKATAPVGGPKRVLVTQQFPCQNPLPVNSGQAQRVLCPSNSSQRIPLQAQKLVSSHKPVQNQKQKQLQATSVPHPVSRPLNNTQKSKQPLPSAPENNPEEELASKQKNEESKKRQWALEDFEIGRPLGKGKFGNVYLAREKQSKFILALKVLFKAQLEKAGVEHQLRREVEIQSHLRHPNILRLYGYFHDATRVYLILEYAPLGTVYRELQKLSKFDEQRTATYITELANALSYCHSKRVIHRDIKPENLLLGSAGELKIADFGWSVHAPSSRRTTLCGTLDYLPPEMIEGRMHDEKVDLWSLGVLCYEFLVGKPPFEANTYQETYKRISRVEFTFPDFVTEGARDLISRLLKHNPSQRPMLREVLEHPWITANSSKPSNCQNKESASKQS
Sequence of human Epidermal Growth Factor Receptor (EGFR), EGFR (gene 1956) (P00533 whole entry, looked up): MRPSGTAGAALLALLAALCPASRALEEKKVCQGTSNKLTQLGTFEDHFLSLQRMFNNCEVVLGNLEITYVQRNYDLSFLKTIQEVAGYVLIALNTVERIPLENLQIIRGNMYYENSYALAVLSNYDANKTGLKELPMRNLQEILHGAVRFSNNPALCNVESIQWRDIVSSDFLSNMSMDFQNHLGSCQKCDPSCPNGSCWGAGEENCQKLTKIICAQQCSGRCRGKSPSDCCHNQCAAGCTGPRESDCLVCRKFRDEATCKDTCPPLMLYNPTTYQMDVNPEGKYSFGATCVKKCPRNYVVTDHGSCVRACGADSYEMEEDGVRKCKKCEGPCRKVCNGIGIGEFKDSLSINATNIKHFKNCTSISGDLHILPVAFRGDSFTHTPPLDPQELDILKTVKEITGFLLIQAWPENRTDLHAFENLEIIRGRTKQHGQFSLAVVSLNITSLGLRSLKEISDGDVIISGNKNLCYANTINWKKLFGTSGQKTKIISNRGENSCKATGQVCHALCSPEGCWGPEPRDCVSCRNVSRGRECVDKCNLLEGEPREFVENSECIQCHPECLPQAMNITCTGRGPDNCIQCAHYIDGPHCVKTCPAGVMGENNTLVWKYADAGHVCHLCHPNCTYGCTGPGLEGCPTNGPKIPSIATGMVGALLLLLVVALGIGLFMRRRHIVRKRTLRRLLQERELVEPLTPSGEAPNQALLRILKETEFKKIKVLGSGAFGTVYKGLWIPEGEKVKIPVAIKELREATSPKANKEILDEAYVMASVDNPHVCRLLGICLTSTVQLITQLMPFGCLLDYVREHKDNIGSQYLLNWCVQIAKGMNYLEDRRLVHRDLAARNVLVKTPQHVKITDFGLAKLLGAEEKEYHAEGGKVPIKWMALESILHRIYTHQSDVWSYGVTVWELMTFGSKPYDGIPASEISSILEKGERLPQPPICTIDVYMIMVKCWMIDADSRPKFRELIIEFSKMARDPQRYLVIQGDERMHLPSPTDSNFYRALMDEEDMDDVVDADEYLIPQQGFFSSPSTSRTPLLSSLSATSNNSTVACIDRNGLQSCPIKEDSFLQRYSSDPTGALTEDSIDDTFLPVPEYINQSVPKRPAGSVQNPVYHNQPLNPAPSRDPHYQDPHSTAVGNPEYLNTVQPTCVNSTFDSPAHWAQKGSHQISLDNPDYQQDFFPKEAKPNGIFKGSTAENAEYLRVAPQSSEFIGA
Sequence of human Fibroblast Growth Factor Receptor 1 (FGFR1), FGFR1 (gene 2260) (P11362 whole entry, looked up): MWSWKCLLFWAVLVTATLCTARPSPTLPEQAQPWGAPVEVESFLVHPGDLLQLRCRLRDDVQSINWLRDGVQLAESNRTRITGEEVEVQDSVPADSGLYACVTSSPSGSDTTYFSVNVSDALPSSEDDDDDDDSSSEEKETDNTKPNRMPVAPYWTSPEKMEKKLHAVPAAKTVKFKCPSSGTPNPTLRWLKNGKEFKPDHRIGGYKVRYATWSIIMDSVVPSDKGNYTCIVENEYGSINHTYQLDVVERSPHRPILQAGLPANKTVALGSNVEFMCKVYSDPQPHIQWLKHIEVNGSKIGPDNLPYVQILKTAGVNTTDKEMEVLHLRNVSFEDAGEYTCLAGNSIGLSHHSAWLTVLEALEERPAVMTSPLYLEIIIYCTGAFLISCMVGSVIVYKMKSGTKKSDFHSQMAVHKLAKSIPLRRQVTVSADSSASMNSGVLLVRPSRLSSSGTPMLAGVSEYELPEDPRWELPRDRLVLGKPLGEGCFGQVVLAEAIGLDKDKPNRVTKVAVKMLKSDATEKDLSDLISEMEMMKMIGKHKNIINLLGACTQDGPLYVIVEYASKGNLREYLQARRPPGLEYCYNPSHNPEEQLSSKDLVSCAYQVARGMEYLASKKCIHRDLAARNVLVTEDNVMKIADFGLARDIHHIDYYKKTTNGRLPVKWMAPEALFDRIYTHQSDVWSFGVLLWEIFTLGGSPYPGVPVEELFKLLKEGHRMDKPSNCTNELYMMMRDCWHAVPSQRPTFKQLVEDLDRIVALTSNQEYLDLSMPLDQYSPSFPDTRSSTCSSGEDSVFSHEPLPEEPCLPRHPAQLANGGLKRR
Sequence of human Caspase 2 (CASP2), CASP2 (gene 835) (P42575 whole entry, looked up): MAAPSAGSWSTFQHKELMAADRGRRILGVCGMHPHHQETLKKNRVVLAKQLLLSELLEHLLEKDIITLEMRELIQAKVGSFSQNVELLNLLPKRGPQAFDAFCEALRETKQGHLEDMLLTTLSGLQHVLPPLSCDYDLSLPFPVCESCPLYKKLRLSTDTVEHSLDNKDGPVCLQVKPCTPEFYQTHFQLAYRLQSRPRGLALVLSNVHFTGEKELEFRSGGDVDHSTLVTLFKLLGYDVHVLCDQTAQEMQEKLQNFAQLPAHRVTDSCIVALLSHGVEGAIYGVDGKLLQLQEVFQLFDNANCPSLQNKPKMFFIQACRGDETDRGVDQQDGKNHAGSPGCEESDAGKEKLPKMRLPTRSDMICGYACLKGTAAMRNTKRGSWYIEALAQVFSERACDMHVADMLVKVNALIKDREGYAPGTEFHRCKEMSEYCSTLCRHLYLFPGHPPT
Sequence of human Protein Tyrosine Phosphatase Receptor Type C (PTPRC), PTPRC (gene 5788) (P08575 whole entry, looked up): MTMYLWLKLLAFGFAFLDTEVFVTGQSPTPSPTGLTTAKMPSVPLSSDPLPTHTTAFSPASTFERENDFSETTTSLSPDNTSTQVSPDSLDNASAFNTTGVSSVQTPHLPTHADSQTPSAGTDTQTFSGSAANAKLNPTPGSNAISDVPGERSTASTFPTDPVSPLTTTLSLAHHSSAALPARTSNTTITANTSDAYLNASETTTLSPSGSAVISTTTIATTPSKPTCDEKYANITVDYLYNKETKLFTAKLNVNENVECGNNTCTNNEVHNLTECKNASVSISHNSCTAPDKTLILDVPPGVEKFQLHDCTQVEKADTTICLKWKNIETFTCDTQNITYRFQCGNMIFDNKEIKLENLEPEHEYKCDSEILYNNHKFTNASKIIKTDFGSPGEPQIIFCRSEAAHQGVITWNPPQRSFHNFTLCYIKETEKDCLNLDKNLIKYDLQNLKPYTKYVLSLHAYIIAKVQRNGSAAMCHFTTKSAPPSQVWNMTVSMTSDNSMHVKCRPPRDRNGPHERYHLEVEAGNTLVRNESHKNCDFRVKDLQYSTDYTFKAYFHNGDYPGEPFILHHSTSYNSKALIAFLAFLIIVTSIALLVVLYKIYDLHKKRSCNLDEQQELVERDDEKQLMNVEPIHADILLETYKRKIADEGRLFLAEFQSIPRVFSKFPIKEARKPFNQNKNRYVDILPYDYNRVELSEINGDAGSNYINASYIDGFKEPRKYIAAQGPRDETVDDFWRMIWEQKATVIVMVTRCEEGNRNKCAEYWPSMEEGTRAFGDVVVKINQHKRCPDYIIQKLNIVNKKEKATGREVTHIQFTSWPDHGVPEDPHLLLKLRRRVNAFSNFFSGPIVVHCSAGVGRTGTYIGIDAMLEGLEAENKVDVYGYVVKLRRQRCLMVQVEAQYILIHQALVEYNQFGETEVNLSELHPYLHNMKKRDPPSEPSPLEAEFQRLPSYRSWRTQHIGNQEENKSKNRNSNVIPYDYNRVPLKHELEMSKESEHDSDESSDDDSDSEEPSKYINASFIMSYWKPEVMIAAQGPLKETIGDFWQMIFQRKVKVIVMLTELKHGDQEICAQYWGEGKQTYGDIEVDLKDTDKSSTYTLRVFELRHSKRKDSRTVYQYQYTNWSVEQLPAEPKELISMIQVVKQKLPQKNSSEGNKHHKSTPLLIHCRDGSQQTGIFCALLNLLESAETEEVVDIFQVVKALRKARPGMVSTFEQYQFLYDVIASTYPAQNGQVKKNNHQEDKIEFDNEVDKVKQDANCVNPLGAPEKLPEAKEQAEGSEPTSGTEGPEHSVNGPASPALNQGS
Sequence of rat Corticotropin Releasing Factor Receptor (CRF), Crhr1 (gene 58959) (P35353 whole entry, looked up): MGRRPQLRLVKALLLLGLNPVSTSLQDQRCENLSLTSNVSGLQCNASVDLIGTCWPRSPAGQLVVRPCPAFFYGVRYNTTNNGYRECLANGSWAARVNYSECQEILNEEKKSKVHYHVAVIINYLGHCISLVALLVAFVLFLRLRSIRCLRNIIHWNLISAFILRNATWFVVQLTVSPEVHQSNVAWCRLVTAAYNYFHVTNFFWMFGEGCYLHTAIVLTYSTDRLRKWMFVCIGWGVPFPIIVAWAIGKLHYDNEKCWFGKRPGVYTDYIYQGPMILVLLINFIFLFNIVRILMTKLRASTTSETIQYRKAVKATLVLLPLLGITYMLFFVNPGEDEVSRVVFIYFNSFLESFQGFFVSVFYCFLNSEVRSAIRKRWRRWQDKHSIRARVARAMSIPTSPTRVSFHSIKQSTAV

As usually defined, the AC50 is the concentration giving half of the maximal activity seen. Consider `Cc1oc(-c2ccccc2)nc1CCOc1cccc2c1ccn2CCC(=O)O`, for which the compound was called inactive in [1], in experiment [2], in experiment [4] and in [5]. The AC50 in experiment [3] was 5980 nM (active).

Turning to `Cc1nc(C)nc(N2C[C@@H](C)N(c3ccnc([C@@H](C)O)n3)[C@@H](C)C2)n1`, the call in experiment [1] and in experiment [6] was inactive.

`O=C(Nc1ccc([N+](=O)[O-])cc1Cl)c1cc(Cl)ccc1O`: the compound was called inactive in experiment [7].

On to `N[C@@H](Cc1c[nH]c2ccccc12)C(=O)O`, for which the compound was classed as inactive in [1].

Take `O=C1CCC(N2C(=O)c3ccccc3C2=O)C(=O)N1` (stereo unspecified): in [1], the result was inactive.

For the compound `CCCC(CCC)C(=O)O`, the compound was called inactive in experiment [1], in experiment [7], in [8], in [2], in experiment [6] and in experiment [9]. In addition, the call in experiment [10] and in experiment [11] was inactive.

`CN1C(=O)N(c2ccccc2Br)Cc2cnc(Nc3ccc4c(c3)OCC(CO)O4)nc21` (stereo unspecified): the AC50 in experiment [7] is 5650 nM (active); in experiment [8] it was 2.29 nM (active); in experiment [2] it was 5.9 nM (active); in experiment [12], 2.29 nM (active); in experiment [13], 8540 nM (active); in [14], 3.59 nM (active).

With `Cc1nccn1-c1ccc(Sc2cccc(C3(C(N)=O)CCOCC3)c2)cc1`, the compound was classed as inactive in [1], in [15] and in experiment [5].

With `CC(=O)c1ccccc1`, the result in experiment [1] was inactive.

`CCc1c(C(=O)NN2CCCCC2)nn(-c2ccc(Cl)cc2Cl)c1-c1ccc(Br)cc1`: the outcome in experiment [7], in [8], in experiment [2], in [13], in experiment [14] and in experiment [10] was inactive. Further, in [16], the compound was called inactive.

For `O=C(O)c1[nH]n(-c2ccc(S(=O)(=O)O)cc2)c(=O)c1N=Nc1ccc(S(=O)(=O)O)cc1`, the result in experiment [1], in experiment [8] and in [6] was inactive.

In the case of `C[C@@H](Oc1ccc(CNC(=O)c2cccnc2Oc2ccc3c(c2)OCO3)c(F)c1)C(=O)O`, the compound was called inactive in [1] and in experiment [5].

In the case of `CCc1cc(SCc2sc(-c3ccc(C(F)(F)F)cc3)nc2CN2CCN(c3ccc(OC)cc3)CC2)ccc1OCC(=O)O`, the concentration at half-maximal activity (AC50) with Caspase-1 (Homo sapiens) is 46100 nM (active). The result in experiment [17] was inactive.

For the compound `Cc1cccc([N+](=O)[O-])c1C`, the outcome in experiment [1] and in [3] was inactive.

Turning to `CO[C@H]1/C=C/O[C@@]2(C)Oc3c(C)c(O)c4c(O)c(c(/C=N/N5CCN(C)CC5)c(O)c4c3C2=O)NC(=O)/C(C)=C\C=C\[C@H](C)[C@H](O)[C@@H](C)[C@@H](O)[C@@H](C)[C@H](OC(C)=O)[C@@H]1C`, the call in experiment [1] and in experiment [18] was inactive.

The values are drawn from PubChem BioAssay (EPA / NIEHS).
